Records with an inconclusive call do not appear. Entries that show only a call come without a potency. Calls of active or inactive are those of the source. Unless noted, the call rests on the fitted dose curve; in most records, active means well fitted curve in the direction sought with a large enough effect; inconclusive means small, poorly fitted or top-dose-only effect, or another doubt; inactive means no such curve, though single readings can be large; an effect the other way counts as inactive or inconclusive.
Columns and labels:
[1] = molecular target: DNA repair nuclease/redox regulator APEX1 (Homo sapiens) (UniProt P27695); assay: qHTS Validation Assay for Inhibitors of the Human Apurinic/apyrimidinic Endonuclease 1 (APE1) (AID 1705;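 further: TAMRA fluorescence gain over two minutes as APE1 cuts a quenched THF abasic duplex; series mostly up to about 57 µM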)
How it was run: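 Activity read as rising fluorescence (598 nm emission, 525 nm excitation) from incision of a TAMRA/BHQ-2 duplex carrying a THF abasic site (50 nM). Compound and enzyme sat 15 min at RT before substrate start; signal change between first and third 60-s reads.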

[2] = Counterscreen for APE1 Inhibitors: Fluorescent Dye Displacement Validation Assay (AID 1707)
How it was run: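 Reaction mixture of 250 nM Thiazole Orange and 50 nM double-stranded abasic-site DNA was dispensed, compounds were pin-transferred, and fluorescence was read at endpoint (480 nm ex, 540 nm em). Reduced fluorescence indicated dye displacement by DNA binding.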

[3] = molecular target: Endonuclease 4 (Escherichia coli (strain K12)) (UniProt P0A6C1); assay: Counterscreen for APE1 Inhibitors: qHTS Validation Assay for Inhibitors of Endonuclease IV (AID 1708)
How it was run: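 Read-out: fluorescence rise (ex 525/em 598 nm) from incision of a TAMRA/BHQ-2 double-stranded THF abasic-site substrate (50 nM), measured kinetically; third-minus-first read difference gave reaction progress. Enzyme 2 nM.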

[4] = qHTS for differential inhibitors of proliferation of Plasmodium falciparum line 7G8 (AID 1815);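 further: parasite growth measured after three days of incubation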
[5] = qHTS for differential inhibitors of proliferation of Plasmodium falciparum line 3D7 (AID 1876);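 further: parasite growth measured after three days of culture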
[6] = qHTS for differential inhibitors of proliferation of Plasmodium falciparum line Dd2 (AID 1882); settings: Potency: Plasmodium falciparum Dd2 proliferation inhibition;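 further: series mostly up to about 29 µM; compound exposure of 72 h on infected erythrocytes; nearly all actives have a fitted effect of over 65% in size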
How it was run: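 RBC culture, 0.3% parasitemia / 2.5% Hct final; cpd added by pin tool in DMSO; 72 h, 37 C, 5% CO2; lysis buffer + SYBR Green I, o/n RT dark; FI 485/535; norm. to artemisinin 0.29 uM and DMSO.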

[7] = molecular target: Ferritin light chain (Equus caballus) (UniProt P02791); assay: qHTS Validation Assay for Identification of Novel General Anesthetics (AID 2323); further: series mostly up to about 77 µM
How it was run: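 Competitive displacement of the profluorescent anesthetic 1-AMA (50% saturated, PBS) from 10 uM apoferritin, 10 min, room temperature. Activity is normalized 380/535 nm fluorescence; concentration-response fitted with a four-parameter Hill equation.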

[8] = molecular target: ATP-dependent DNA helicase Q1 (Homo sapiens) (UniProt P46063); assay: qHTS Validation Assay for Inhibitors of RecQ-Like Dna Helicase 1 (RECQ1) (AID 2353)
How it was run: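 RECQ1T1 50 nM; forked duplex (20 bp + 30-nt ss tails) 200 nM, ATP 2 mM final; pH 8.0, 2 mM MgCl2, 2.5 ug/ml poly(dI-dC); 15 min compound preincubation; discontinuous kinetic read over 2 h at RT.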

[9] = Validation screen for inhibitors of Lassa infection (AID 463096; calls by dose curve)
[10] = Quantitative high throughput screen for delayed death inhibitors of the malarial parasite plastid, 96 hour incubation (AID 488745); further: series mostly up to about 29 µM; nearly all actives have a fitted effect of over 70% in size
How it was run: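 Two-generation (96 h) exposure of luciferase-reporter P. falciparum in erythrocytes, 2% hematocrit, 0.1% parasitemia final, 37 C, 5% CO2, RPMI 1640 with 0.5% Albumax. Growth inhibition scored by reduced luminescence.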

[11] = Quantitative high throughput screen for delayed death inhibitors of the malarial parasite plastid, 48 hour incubation (AID 488752); further: nearly all actives have a fitted effect of over 65% in size
How it was run: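 Cultures: infected erythrocytes at final 2% hematocrit and 0.1% parasitemia in Albumax-supplemented RPMI. Parasites express integrated firefly luciferase. Incubation with compound lasts 48 h before luminescent detection of remaining reporter activity.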

[12] = molecular target: M-phase phosphoprotein 8 (Homo sapiens) (UniProt Q99549); assay: qHTS Validation Assay for Inhibitors for MPP8 Chromodomain Interactions with Methylated Histone Tails (AID 488949);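 further: AlphaScreen signal from MPP8 chromodomain bound to biotinylated H3K9me3 peptide; top concentration of the series differs between compounds; nearly all actives have a fitted effect of over 55% in size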
How it was run: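 AlphaScreen proximity signal from streptavidin donor and Ni-chelate acceptor beads (10 ug/mL each) reported binding of MPP8 to trimethyl-K9 H3(1-18) peptide, both at 50 nM. The complex formed 30 min before a 30 min compound exposure at room temperature, in PBS pH 7.4.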

[13] = molecular target: Transient receptor potential cation channel subfamily V member 1 (Homo sapiens) (UniProt Q8NER1); assay: HTS Assay for Compounds that Act as Enhancers of the Vanilloid Receptor 1 (AID 488979)
How it was run: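 TRPV1 cells loaded with Fluo-8 calcium dye; compound added and Ca2+ signal (ex 480/em 520 nm) followed 3 min, then capsaicin at EC20 added and read 2 more min to detect enhancement.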

[14] = molecular target: Thyrotropin receptor (Homo sapiens) (UniProt P16473); assay: qHTS Assay for Antagonists of the Thyroid Stimulating Hormone Receptor (AID 488980); further: series mostly up to about 58 µM
How it was run: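 Inhibition of cAMP raised by EC80 TSH (4 nM final) was read by HTRF, with lysate cAMP competing against cAMP-d2 for cryptate antibody after 30 min at room temperature. The cells were transfected HEK293 held in phosphodiesterase inhibitor RO 20-1724 at 70 uM.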

[15] = molecular target: Thyrotropin-releasing hormone receptor (Homo sapiens) (UniProt P34981); assay: qHTS for Small Molecule Agonists and Allosteric Enhancers of Human TRH Receptor: Validation Screen for Agonists (AID 493127;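 active means calcium activation more than 3 SD above the typical response in the agonist read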;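 further: intracellular calcium rise by fluo-8 fluorescence before TRH EC20 addition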); settings: TRH receptor agonist cell assay; at 2 µM; stronger effect = higher value
How it was run: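 Kinetic fluorescence assay of agonist-induced calcium release: overnight-plated TRHR cells, room-temperature fluo-8 loading, baseline then compound addition with per-second reads.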

[16] = molecular target: Galactokinase (Homo sapiens) (UniProt P51570); assay: qHTS Validation Assay for Inhibitors of Human Galactokinase (GALK) (AID 493189)
How it was run: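 Inhibition was measured as remaining ATP, detected by luciferase luminescence after a 1 h room-temperature reaction. Final conditions: 5 nM GALK, 100 uM galactose, 35 uM ATP, pH 8.0 HEPES buffer.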

[17] = Validation screen for small molecules that induce DNA re-replication in SW480 colon adenocarcinoma cells (AID 504364)
How it was run: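 Hoechst-stained SW480 nuclei, imaged at 405 nm excitation after 48 hr compound exposure, were counted for elevated DNA content as the re-replication signal.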

[18] = molecular target: Glucocorticoid receptor (Homo sapiens) (UniProt P04150); assay: qHTS assay for small molecule agonists of glucocorticoid receptor signaling (AID 588532; active means well fitted curve in the direction sought with a large enough effect in the signal ratio, with a control signal flat; the % refers to the signal ratio); settings: HeLa MMTV-bla, beta-lactamase ratio, agonist, 18 h; stronger effect = higher value; percent of dexamethasone control, DMSO zero
How it was run: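 HeLa GRE-bla reporter cells; 18 h compound exposure at 37 C; 2 h CCF4 loading at room temperature; fluorescence at 460 and 530 nm; EC50 by Hill equation.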

[19] = molecular target: Peroxisome proliferator-activated receptor delta (Homo sapiens) (UniProt Q03181); assay: qHTS assay for small molecule agonists of peroxisome proliferator-activated receptor delta signaling (AID 588534; calls by dose curve)
How it was run: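 EC50 and efficacy values derive from Hill fits of a concentration series in a beta-lactamase reporter cell assay. Exposure is 18 hrs at 37 C, with CCF4 fluorescence as the readout.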

[20] = qHTS assay for small molecule antagonists of peroxisome proliferator-activated receptor delta signaling (AID 588535; active means well fitted inhibition curve with a large enough effect in the signal ratio, with a control signal flat, not every such curve was filed as active; the % refers to the signal ratio;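 on max response: cells co-treated with a PPAR-delta agonist as stimulator during compound exposure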); settings: HEK293T PPARd-UAS-bla, beta-lactamase FRET ratio, 18 h; 460 nm channel
How it was run: (§1)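 Beta-lactamase reporter read-out (405 nm excitation, 460/530 nm emission) after CCF4 loading for 2 hrs at RT. HEK293T PPAR-delta-UAS-bla cells, 2% charcoal/dextran FBS, compounds for 18 hrs at 37 C. Hill fit gave IC50 and efficacy.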

[21] = molecular target: Peroxisome proliferator-activated receptor delta (Homo sapiens) (UniProt Q03181); assay: as above
How it was run: as §1

[22] = molecular target: Vitamin D3 receptor (Homo sapiens) (UniProt P11473); assay: qHTS assay for small molecule antagonists of vitamin D receptor signaling (AID 588541; calls by dose curve;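 further: receptor activated by calcitriol during compound treatment; series mostly up to about 77 µM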)
How it was run: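 VDR-UAS-bla HEK293T cells in 2% charcoal-stripped FBS were stimulated with 1-alpha,25-dihydroxyvitamin D3 (3 nM final) plus compound for 16 h at 37 C. The beta-lactamase CCF4 readout was normalized to 50 nM agonist and DMSO, and Hill fits gave IC50.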

[23] = molecular target: Vitamin D3 receptor (Homo sapiens) (UniProt P11473); assay: qHTS assay for small molecule agonists of vitamin D receptor signaling (AID 588543; calls by dose curve)
How it was run: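 Agonist-mode beta-lactamase reporter: HEK293T VDR-UAS-bla cells in charcoal-stripped 2% FBS, compound series 16 h 37 C, CCF4 2 h RT. EC50 from Hill fit, scaled against DMSO and 50 nM calcitriol control.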

[24] = molecular target: Thyroid hormone receptor beta (Homo sapiens) (UniProt P10828); assay: qHTS assay for small molecule agonists of thyroid hormone receptor beta signaling (AID 588545; calls by dose curve)
How it was run: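 TR-UAS-bla GripTite HEK 293 cells (2500/well, medium with 2% charcoal/dextran FBS) were treated in agonist mode for 18 h at 37 C, titrated. Beta-lactamase was read by CCF4 ratio after 2 h; normalized to 10 nM T3 (100%) and DMSO, Hill-fitted for EC50 and efficacy.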

[25] = qHTS assay for small molecule antagonists of retinoid X receptor alpha signaling (AID 588546; active means well fitted inhibition curve with a large enough effect in the signal ratio, with a control signal flat, not every such curve was filed as active; the % refers to the signal ratio;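 further: cells stimulated with 9-cis-retinoic acid as agonist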); settings: HEK293T RXRa-UAS-bla, beta-lactamase ratio, antagonist mode; measured here: W530 green channel, cytotoxicity proxy
How it was run: (§2)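 Beta-lactamase reporter inhibition, read as CCF4 fluorescence ratio (ex 405, em 460/530 nm) after 2 h at RT. HEK293T UAS-bla cells, 2500/well, were stimulated with 9-cis-RA at 500 or 100 nM final alongside test compound for 18 h at 37 C.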

[26] = molecular target: Retinoic acid receptor RXR-alpha (Homo sapiens) (UniProt P19793); assay: as above; settings: HEK293T RXRa-UAS-bla, beta-lactamase ratio, antagonist mode
How it was run: as §2

[27] = molecular target: Thyroid hormone receptor beta (Homo sapiens) (UniProt P10828); assay: qHTS assay for small molecule antagonists of thyroid hormone receptor beta signaling (AID 588547; active means well fitted inhibition curve with a large enough effect in the signal ratio, with a control signal flat, not every such curve was filed as active; the % refers to the signal ratio;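 further: cells stimulated with 0.4 nM T3 agonist during compound exposure; series mostly up to about 77 µM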); settings: TR-UAS-bla HEK293, beta-lactamase ratio, antagonist mode, 18 h
How it was run: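 TR-UAS-bla GripTite HEK293 cells in 2% charcoal/dextran FBS medium; compounds 0.59 nM to 92 uM with T3 at 0.4nM final, 18 h at 37 C. Beta-lactamase read by CCF4 fluorescence (460/530 nm); Hill fits gave IC50 and efficacy.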

[28] = qHTS assay for small molecule agonists of the antioxidant response element (ARE) signaling pathway (AID 651741; active means well fitted activation curve with a large enough effect in the signal ratio; the % refers to the signal ratio; further: potency means the concentration at half of the fitted maximal effect)
How it was run: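 HepG2 ARE-bla reporter cells, 2,000/well; 5 h settle at 37 C/5% CO2; compound pin transfer (23 nL, DMSO); 16 h at 37 C; LiveBLAzer B/G FRET substrate, 2 h RT; fluorescence intensity read.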

[29] = qHTS assay for small molecule activators of the p53 signaling pathway (AID 651743; active means well fitted activation curve with a large enough effect in the signal ratio, not every such curve was filed as active; the % refers to the signal ratio; further: series mostly up to about 92 µM); settings: HCT-116 p53RE-bla, beta-lactamase FRET ratio, 16 h; activation: stronger effect = higher value
How it was run: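 Reporter: beta-lactamase driven by p53 response elements, stably integrated in HCT-116 cells. Cells seeded at 4,000/well, 5 h preincubation, compound (DMSO) 16 h at 37 C; B/G FRET substrate 2 h RT; fluorescence intensity read.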

[30] = molecular target: Peroxisome proliferator-activated receptor alpha (Homo sapiens) (UniProt Q07869); assay: qHTS assay for small molecule agonists of the peroxisome proliferator-activated receptor alpha (PPARalpha) signaling pathway (AID 651778); settings: PathHunter PPARalpha complementation, chemiluminescence, 6 h; stronger effect = higher value
How it was run: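 Enzyme-fragment complementation assay in which ligand-bound PPARalpha translocates and forms an active enzyme that generates chemiluminescence. Cells were plated overnight, exposed to compound for 6 hr at 37 C, and then given detection reagent for 60 min at room temperature.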

[31] = qHTS assay for small molecule agonists of the antioxidant response element (ARE) signaling pathway measured by Nrf2-dependant transcriptional activity (AID 720636; active means well fitted curve in the direction sought with a large enough effect in the repeat runs; an effect the other way counts as inactive or inconclusive;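 further: HepG2 cells with an ARE-driven luciferase reporter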)
How it was run: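 In HepG2 cells engineered with an Nrf2-responsive luciferase gene, ARE induction was quantified as luminescence after 16 hr compound treatment at 37 C.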

[32] = qHTS assay for small molecule agonists of the antioxidant response element (ARE) signaling pathway measured by Nrf2-dependant transcriptional activity - cell viability counter screen (AID 720653; active means well fitted curve in the direction sought with a large enough effect in the repeat runs; an effect the other way counts as inactive or inconclusive); settings: ARE-bla HepG2 viability, CellTiter-Glo ATP luminescence, 16 h; stronger effect = lower value
How it was run: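 ARE-bla HepG2 cells treated with compounds for 16 h at 37C; this counter screen measures viability as intracellular ATP by CellTiter-Glo luminescence after 30 min at room temperature.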

[33] = qHTS assay for cell viability of HEK293 cells (AID 743288); settings: ATP luminescence (CellTiter-Glo), 18 h; max response: stronger effect = lower value; further: nearly all actives have a fitted effect of over 50% in size
How it was run: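 Readout is luciferase-coupled ATP content (CellTiter-Glo luminescence, 30 min room temperature) as a measure of metabolically competent cells. Parental HEK293 cells were plated 5 h or more before compound addition, then treated 18 h at 37 C.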

[34] = qHTS assay for cell viability of the p53RE-bla HCT-116 cell line (AID 743292); further: nearly all actives have a fitted effect of over 55% in size
How it was run: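 Intracellular ATP of p53RE-bla HCT-116 cells measured by luciferase luminescence following 16 h compound incubation at 37 C; DMSO-only wells served as vehicle controls.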

[35] = molecular target: Nuclear receptor subfamily 1 group I member 2 (Rattus norvegicus) (UniProt Q9R1A7); assay: qHTS assay for small molecule activators of the rat pregnane X receptor (rPXR) signaling pathway (AID 651751; call rule not given here); settings: rPXR reporter cells, luciferase (One-Glo), 24 h
Chain of Nuclear receptor subfamily 1 group I member 2 (Rattus norvegicus) (Q9R1A7 whole entry, looked up): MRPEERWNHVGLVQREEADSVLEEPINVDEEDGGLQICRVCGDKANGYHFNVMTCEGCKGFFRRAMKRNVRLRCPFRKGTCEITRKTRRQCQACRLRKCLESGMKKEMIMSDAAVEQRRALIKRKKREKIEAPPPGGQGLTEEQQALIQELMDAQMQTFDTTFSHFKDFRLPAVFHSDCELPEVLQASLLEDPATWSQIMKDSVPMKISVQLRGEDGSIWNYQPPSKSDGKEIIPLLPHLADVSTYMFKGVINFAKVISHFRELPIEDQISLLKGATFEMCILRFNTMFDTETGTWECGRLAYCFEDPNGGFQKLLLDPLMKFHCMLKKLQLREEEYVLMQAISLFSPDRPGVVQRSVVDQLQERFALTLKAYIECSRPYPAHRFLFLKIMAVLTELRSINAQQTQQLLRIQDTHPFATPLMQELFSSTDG

Chain of Peroxisome proliferator-activated receptor delta (Homo sapiens) (Q03181 whole entry, looked up): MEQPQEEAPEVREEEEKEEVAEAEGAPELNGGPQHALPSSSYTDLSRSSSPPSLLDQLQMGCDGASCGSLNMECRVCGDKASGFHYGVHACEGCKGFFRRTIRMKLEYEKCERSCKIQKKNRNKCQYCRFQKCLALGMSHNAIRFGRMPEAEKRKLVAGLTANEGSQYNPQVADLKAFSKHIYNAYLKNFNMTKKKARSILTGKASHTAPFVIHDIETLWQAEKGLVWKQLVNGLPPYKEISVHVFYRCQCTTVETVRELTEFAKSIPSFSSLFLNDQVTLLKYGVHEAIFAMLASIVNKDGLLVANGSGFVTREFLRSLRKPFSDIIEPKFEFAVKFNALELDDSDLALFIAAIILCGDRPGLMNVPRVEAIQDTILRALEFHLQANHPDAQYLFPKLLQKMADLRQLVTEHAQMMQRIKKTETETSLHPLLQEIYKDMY
Chain of Thyroid hormone receptor beta (Homo sapiens) (P10828 whole entry, looked up): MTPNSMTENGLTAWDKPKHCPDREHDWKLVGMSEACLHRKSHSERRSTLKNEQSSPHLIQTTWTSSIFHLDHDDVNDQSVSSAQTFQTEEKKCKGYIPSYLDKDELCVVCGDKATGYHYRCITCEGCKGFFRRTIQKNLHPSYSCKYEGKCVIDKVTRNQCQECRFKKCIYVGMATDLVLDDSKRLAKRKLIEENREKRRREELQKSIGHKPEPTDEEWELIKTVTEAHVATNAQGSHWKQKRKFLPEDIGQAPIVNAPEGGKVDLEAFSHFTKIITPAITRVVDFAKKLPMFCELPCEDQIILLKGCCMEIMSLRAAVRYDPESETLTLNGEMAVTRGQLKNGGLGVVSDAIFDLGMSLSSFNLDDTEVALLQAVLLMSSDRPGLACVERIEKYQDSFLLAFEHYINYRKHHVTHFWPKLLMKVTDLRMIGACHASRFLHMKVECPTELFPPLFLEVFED
Chain of Vitamin D3 receptor (Homo sapiens) (P11473 whole entry, looked up): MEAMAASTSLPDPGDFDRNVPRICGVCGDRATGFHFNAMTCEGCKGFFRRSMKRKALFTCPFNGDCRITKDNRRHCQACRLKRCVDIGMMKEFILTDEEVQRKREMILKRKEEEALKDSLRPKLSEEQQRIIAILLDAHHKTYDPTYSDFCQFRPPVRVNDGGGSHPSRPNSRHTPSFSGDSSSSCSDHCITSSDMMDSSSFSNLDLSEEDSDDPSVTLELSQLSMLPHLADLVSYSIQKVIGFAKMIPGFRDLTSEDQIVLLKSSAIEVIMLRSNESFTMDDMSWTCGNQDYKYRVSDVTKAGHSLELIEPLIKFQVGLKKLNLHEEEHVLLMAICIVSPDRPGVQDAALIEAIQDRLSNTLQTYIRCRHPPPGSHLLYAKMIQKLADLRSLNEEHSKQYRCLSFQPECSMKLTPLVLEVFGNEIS
Chain of Glucocorticoid receptor (Homo sapiens) (P04150 whole entry, looked up): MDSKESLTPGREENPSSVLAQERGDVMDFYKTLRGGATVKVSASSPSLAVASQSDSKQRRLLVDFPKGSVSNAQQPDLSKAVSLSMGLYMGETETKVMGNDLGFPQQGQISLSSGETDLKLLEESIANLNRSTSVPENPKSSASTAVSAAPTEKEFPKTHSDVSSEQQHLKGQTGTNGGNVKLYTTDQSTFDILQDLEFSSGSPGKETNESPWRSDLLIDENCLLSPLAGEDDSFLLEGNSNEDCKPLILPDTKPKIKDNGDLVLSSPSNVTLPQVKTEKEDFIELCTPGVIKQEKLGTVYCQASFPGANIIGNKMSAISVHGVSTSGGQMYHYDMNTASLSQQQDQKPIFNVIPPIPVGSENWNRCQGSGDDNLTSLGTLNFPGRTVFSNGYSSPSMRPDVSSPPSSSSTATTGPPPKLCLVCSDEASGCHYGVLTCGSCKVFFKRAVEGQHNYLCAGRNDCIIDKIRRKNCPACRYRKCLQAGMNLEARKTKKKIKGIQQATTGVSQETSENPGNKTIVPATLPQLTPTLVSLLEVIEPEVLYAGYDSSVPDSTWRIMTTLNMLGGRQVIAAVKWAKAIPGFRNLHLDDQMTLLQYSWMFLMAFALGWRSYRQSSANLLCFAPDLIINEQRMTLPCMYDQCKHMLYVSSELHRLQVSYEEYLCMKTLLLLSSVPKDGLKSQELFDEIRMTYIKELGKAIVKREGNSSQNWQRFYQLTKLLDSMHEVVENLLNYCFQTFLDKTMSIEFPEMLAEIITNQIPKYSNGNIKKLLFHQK
Chain of Transient receptor potential cation channel subfamily V member 1 (Homo sapiens) (Q8NER1 whole entry, looked up): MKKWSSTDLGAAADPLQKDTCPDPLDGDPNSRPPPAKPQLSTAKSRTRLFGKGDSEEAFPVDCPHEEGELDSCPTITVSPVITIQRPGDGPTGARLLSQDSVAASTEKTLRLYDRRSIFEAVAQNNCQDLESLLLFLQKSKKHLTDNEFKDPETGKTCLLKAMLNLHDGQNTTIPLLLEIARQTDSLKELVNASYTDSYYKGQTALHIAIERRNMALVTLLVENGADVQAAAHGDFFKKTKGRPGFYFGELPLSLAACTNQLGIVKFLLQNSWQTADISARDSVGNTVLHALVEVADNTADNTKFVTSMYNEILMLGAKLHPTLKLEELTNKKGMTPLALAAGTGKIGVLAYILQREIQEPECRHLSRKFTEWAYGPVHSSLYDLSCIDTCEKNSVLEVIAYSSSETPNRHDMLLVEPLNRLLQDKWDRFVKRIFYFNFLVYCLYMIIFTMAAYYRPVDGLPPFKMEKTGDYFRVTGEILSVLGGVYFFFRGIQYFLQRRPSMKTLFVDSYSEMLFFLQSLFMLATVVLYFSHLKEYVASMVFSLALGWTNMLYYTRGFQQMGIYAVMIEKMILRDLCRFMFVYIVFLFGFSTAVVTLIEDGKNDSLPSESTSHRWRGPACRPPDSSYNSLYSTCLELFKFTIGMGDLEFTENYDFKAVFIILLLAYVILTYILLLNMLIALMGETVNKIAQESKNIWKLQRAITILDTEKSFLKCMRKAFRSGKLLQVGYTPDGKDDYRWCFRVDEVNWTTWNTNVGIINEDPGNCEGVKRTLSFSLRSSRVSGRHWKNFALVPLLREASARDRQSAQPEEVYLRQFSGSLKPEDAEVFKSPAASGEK
Chain of DNA repair nuclease/redox regulator APEX1 (Homo sapiens) (P27695 whole entry, looked up): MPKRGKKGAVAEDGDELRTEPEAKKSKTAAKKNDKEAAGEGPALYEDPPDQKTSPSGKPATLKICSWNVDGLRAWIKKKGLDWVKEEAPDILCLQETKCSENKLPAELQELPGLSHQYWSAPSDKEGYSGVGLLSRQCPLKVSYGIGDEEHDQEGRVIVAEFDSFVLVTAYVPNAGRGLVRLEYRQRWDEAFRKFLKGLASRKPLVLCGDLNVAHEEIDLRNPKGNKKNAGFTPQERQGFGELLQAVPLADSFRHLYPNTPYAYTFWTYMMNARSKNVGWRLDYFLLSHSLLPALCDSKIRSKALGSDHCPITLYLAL
Chain of Peroxisome proliferator-activated receptor alpha (Homo sapiens) (Q07869 whole entry, looked up, the tested form may be a part): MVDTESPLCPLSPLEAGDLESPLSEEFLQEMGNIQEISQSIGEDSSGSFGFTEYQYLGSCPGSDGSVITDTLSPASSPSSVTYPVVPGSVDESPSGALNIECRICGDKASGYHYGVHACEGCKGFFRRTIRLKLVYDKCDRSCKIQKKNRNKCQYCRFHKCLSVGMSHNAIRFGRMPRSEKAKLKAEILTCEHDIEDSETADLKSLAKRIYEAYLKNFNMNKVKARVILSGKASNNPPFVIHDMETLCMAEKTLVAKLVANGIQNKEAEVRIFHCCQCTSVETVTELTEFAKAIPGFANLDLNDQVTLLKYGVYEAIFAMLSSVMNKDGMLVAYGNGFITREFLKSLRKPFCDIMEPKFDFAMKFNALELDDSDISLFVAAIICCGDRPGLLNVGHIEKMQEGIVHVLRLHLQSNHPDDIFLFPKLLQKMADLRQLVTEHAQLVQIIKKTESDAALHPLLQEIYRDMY
Chain of Retinoic acid receptor RXR-alpha (Homo sapiens) (P19793 whole entry, looked up): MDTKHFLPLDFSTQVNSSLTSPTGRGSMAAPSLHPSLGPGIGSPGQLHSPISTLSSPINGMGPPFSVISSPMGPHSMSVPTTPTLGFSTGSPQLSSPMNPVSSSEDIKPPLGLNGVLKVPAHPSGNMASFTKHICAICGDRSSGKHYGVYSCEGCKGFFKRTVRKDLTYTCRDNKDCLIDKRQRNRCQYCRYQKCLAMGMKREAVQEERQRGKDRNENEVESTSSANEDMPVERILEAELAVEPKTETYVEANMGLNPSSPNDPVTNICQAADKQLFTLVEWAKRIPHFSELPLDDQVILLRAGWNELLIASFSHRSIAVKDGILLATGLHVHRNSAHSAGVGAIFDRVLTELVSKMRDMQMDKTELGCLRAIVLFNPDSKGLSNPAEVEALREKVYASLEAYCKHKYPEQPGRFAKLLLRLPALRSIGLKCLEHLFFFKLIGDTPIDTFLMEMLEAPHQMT
Chain of Ferritin light chain (Equus caballus) (P02791 2-175 limits assumed): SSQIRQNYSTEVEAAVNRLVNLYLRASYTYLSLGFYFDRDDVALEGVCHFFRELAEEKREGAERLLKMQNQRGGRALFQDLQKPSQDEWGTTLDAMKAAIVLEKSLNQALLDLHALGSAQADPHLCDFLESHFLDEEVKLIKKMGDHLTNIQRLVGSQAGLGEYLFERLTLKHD

## O=C(O)C1C2CCC(O2)C1C(=O)O (stereo not given)
[1]
  Potency: inactive
[2]
  outcome: inactive
[3]
  Potency: inactive
[4]
  Potency: inactive
[5]
  Potency: inactive
[6]
  Potency: inactive
[7]
  Potency: inactive
[8]
  outcome: inactive
[9]
  Potency: inactive
[10]
  Potency: inactive
[11]
  Potency: inactive
[12]
  Potency: inactive
[13]
  outcome: inactive
[14]
  outcome: inactive
[15]
  activation: 1.38% (inactive)
[16]
  outcome: inactive
[17]
  outcome: inactive
[18]
  activation: -13.9% (inactive)
[19]
  outcome: inactive
[20]
  max response: 16.5%
[21]
  Potency: inactive
[22]
  outcome: inactive
[23]
  outcome: inactive
[24]
  outcome: inactive
[25]
  max response: -24.5%
[26]
  max response: -26.2% (inactive)
[27]
  activity change % (negative = inhibition): -12% (inactive)
[28]
  Potency: 27.3 µM (active)
[29]
  activation: 4.04% (inactive)
[30]
  max response: -0.146% (inactive)
[31]
  outcome: inactive
[32]
  max response: -12.2% (inactive)
[33]
  max response: -14.9% (inactive)
[34]
  Potency: inactive
[35]
  max response: 4.79% (inactive)

From PubChem BioAssay (NCATS)
